Measurements: PubChem BioAssay AID2685 (National Center for Advancing Translational Sciences (NCATS), 2010)
Out of some 320,000 compounds screened, about 2,100 (0.66%) were called active. Another 53% or so got no clear call; they are omitted. Calls come from the whole dose curve; as a rule, active = well fitted inhibition curve with a large enough effect in the signal ratio, with a control signal flat (not every such curve was filed as active); inconclusive = small, poorly fitted or top-dose-only effect, or effect the other way, or a change in a side signal; inactive = flat fitted curve, though single readings scatter; the % refers to the signal ratio. For the sample, actives were picked, then their nearest neighbours and some compounds at random.

Assay: qHTS Assay for Lipid Storage Modulators in Drosophila S3 Cells;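 for cell number change: cells counted by Cell Tracker Red CMTPX staining in the red channel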
Conditions: BODIPY lipid droplet fluorescence, 18-24 h, cells fed with added oleic acid; cell number change: measured here: cell count max response; series mostly up to 46.1 µM
Method in brief: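 Drosophila S3 cells got compounds at several concentrations plus oleic acid (400 uM solution). Laser-scanning cytometry with 488 nm excitation read lipid droplets at 500-530 nm and cells at 575-640 nm. Percent activity was relative to 20 uM Triacsin C.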
Potency is the fitted concentration of half-maximal effect.

Row | Compound | Potency | cell number change | outcome
1 | O=C(Nc1ccc(Cl)c(Cl)c1)Nc1ccon1 | 10 µM (active) |  | 
2 | COCCCn1c(=NC(C)=O)c(C#N)cc2c(=O)n3cccc(C)c3nc21 | inactive | 0.683% | 
3 | CNC(=O)c1ccc(NC(=O)Cc2ccc(S(=O)(=O)N3CCOCC3)s2)cc1 | inactive |  | 
4 | CCOC(=O)c1sc(NC(=O)c2ccccc2OCC)nc1C | inactive | 6.73% | 
5 | NC(=O)c1nsc(C(=O)N(CC(=O)NC2CCCC2)c2ccc(F)c(Cl)c2)c1N | 0.116 µM (active) | -7.14% | 
6 | COc1ccc(NC(=O)CC2C(=O)NC3CCCCC3N2C(=O)c2ccc(F)cc2)cc1 (stereo not drawn) | inactive | 6.58% | 
7 | CC1CCN(S(=O)(=O)c2ccc(NC(=O)c3ccco3)cc2)CC1 | 16.4 µM (active) | -3.17% | 
8 | COC(=O)c1ccc(C2c3[nH]c4ccccc4c3C[C@H]3C(=O)N(C4CC4)CC(=O)N23)cc1 (stereo partly drawn) | inactive | -1.73% | 
9 | COc1ccc(CC(=O)Nc2cc(S(=O)(=O)N3CCCCC3)ccc2C)cc1OC | inactive | -3.08% | 
10 | COc1ccccc1NS(=O)(=O)c1ccc2oc(SC(C)C(=O)N3CCNC3=O)nc2c1 (stereo not drawn) | inactive | -7.72% | 
11 | CC(=O)C1=C(O)C(=O)N(CCN2CCOCC2)C1c1ccccc1 (stereo not drawn) | 20.6 µM (active) | 1.7% | 
12 | CCOc1ccccc1NC(=O)CCNC(=O)c1ccco1 | inactive | -5.71% | 
13 | CC(NC(=O)C1CCCN1S(=O)(=O)c1ccccc1)c1ccccc1 (stereo not drawn) | inactive | 4.49% | 
14 | S=C(c1cn(Cc2ccccc2)c2ccccc12)N1CCOCC1 | inactive | 4.05% | 
15 | COc1ccccc1C(=O)Nc1sc2c(c1C(N)=O)CCCC2 | inactive | -22.3% | 
16 | CCCn1c(SCCN2CCOCC2)nc2c1c(=O)n(C)c(=O)n2C | inactive |  | 
17 | Cc1ccc2c(COC(=O)c3ccccc3OC(F)F)cc(=O)oc2c1 | inactive | 26.6% | 
18 | Cc1ccc(OCc2nnc(NC(=O)OCC(C)C)s2)c(C)c1 | inactive |  | 
19 | O=C(CSc1nncs1)Nc1ccc(N2CCCCC2)cc1 | inactive | -24% | 
20 | COc1ccc(C(=O)NCCNc2nc3ccc(C)cc3cc2C#N)cc1 | 20.6 µM (active) | -23.8% | 
21 | COC(=O)c1cccc(NC(=S)N2CCN(c3ccccc3F)CC2)c1 | inactive | 12.8% | 
22 | CCSc1nnc([C@@H]2CCCN2C(=O)OC(C)(C)C)o1 | 23.1 µM (active) | 6.53% | 

Row | Compound | Potency | cell number change | outcome
23 | OCCC1CN(Cc2cc3c(cc2Cl)OCO3)CCN1C1CCCCC1 (stereo not drawn) | inactive | 2.14% | 
24 | COC(=O)[C@@H]1C[C@@]2(O)[C@@H](O)[C@@H](O)[C@@H](O)C[C@H]2N1CC(c1ccccc1)c1ccccc1 | inactive |  | 
25 | COc1ccc(Br)cc1C(=O)NC(=S)Nc1ccc2[nH]c(=O)[nH]c2c1 | inactive | -29.5% | 
26 | COc1cccc(/C(O)=C2/C(=O)C(=O)N(CCN(C)C)C2c2ccc(Br)cc2)c1 (stereo not drawn) | 2.31 µM (active) | 3.06% | 
27 | CCCN1CCc2c(sc(NC(=O)c3ccc(S(=O)(=O)N(C)c4ccccc4)cc3)c2C(N)=O)C1 | 13 µM (active) | -20.7% | 
28 | CN(CC(=O)Nc1ccccc1Cl)C(=O)Cn1nnc(-c2ccc(F)cc2)n1 | inactive |  | 
29 | COc1ccc(NC(=O)CCS(=O)(=O)c2ccc(Cl)cc2)cc1 | inactive |  | 
30 | Cc1ccc(NC(=O)CS(=O)CC(=O)N(CC(=O)NC(C)(C)C)c2cccc(C)c2C)cc1 (stereo not drawn) | inactive | 1.3% | 
31 | CC(=O)c1c(C)[nH]c(C(=O)Nc2nccs2)c1C | inactive | 5.23% | 
32 | COc1ccccc1NC(=O)C(C)NS(=O)(=O)c1ccc(Cl)cc1 (stereo not drawn) | 6.51 µM (active) | 10.9% | 
33 | O=C(CN1C(=O)COc2ccccc21)Nc1ccc2c(c1)OCCO2 | inactive | 3.43% | 
34 | CCOC(=O)C(N)CSC1CC(=O)N(c2ccc(OC)cc2)C1=O (stereo not drawn) | 3.26 µM (active) | -13.3% | 
35 | COc1ccccc1C(CNC(=O)c1cc(C)nc2ccccc12)N(C)C (stereo not drawn) | inactive | 9.21% | 
36 | C/C(=C\c1cc2ccccc2o1)C1Nc2cccc3cccc(c23)N1 | inactive | 7.96% | 
37 | COc1cc2oc3ccccc3c(=O)c2cc1OC | inactive | -9.58% | 
38 | CCC(=O)Nc1ccccc1-c1nc2ccccc2[nH]c1=O | inactive | -8.79% | 
39 | O=C(Nc1ccc(S(=O)(=O)N2CCCCC2)cc1)c1ccc(CN2CCc3ccccc3C2)cc1 | 18.4 µM (active) | -10.9% | 
40 | COc1ccc(CNC(=O)CN2C(=O)NC3(CCCCCC3)C2=O)cc1OC | inactive | -8.33% | 
41 | CCc1nc(NC(=O)c2sc(C)nc2C)sc1C(=O)OC | inactive | -8.97% | 
42 | CCN(CC)CCNC(=O)c1cc(Br)c(N)cc1OC | inactive | 6.76% | 
43 | CC1=CC(C)C2C(=O)N(c3ccccc3)NC(=O)C2C1 (stereo not drawn) | inactive | 6.7% | 
44 | CCOC(=O)C(C)(C)N(Cc1cccc(C)c1)S(=O)(=O)c1cccc([N+](=O)[O-])c1 | inactive | -5.11% | 

Row | Compound | Potency | cell number change | outcome
45 | COCCCn1c(C(=O)NCCN2CCOCC2)cc2c(=O)n3ccccc3nc21 | 1.84 µM (active) | 5.41% | 
46 | O=[N+]([O-])c1ccc(-c2csc(Nc3ccccc3)[n+]2Cc2ccccc2)cc1 | 13 µM (active) | -27.2% | 
47 | CCc1ccc(NC(=O)c2ccc(NC(=O)C3CCCO3)cc2)cc1 (stereo not drawn) | inactive | 8.55% | 
48 | CC(C)=CCCC(C)CN(C)CCc1ccccn1 (stereo not drawn) | 18.4 µM (active) | -0.762% | 
49 | CCOC(=O)C(NC(=O)CC)(Nc1ccc(S(N)(=O)=O)cc1)C(F)(F)F (stereo not drawn) | inactive | 9.23% | 
50 | Cn1c(SCC(=O)Nc2ccccc2F)nnc1-c1cccs1 | inactive | 14.3% | 
51 | Cc1cc(/C=C2\SC(=O)N(CC(=O)Nc3ccccc3F)C2=O)c(C)n1C | inactive | 1.47% | 
52 | CCN(C(=O)COC(=O)c1ccc(Cl)c(N)c1)C1CCS(=O)(=O)C1 (stereo not drawn) | inactive | 6.77% | 
53 | Cc1cc(C)c(S(=O)(=O)Nc2ccccc2C(=O)N2CCOCC2)c(C)c1 | 25.9 µM (active) | -34.8% | 
54 | COCCNC(=O)Cn1nc(C(F)(F)F)c(Cl)c1C | inactive | -6.82% | 
55 | CC(=O)N(CCC(c1ccco1)C(C)C)Cc1ccc(OC(C)C)cc1 (stereo not drawn) | inactive | -2.37% | 
56 | O=C(Oc1ccc(=O)n(-c2ccccc2)n1)c1cccc(Cl)c1 | inactive | -1.38% | 
57 | CCSc1nnc2nc3[nH]c4c(C)cccc4c3nn12 | inactive | 0.802% | 
58 | O=C(COC(=O)c1cccnc1Cl)Nc1cccc(S(=O)(=O)N2CCCCC2)c1 | inactive | -11.8% | 
59 | Cc1cccc(N2CCN(C(=O)C3(S(=O)(=O)c4ccc(Cl)cc4)CC3)CC2)c1C | inactive | 0.245% | 
60 | CC1=C(C(=O)OCC2CCCO2)C(c2cccc(O)c2)NC(=O)N1 (stereo not drawn) | inactive | -24.8% | 
61 | CC(=O)c1nn(-c2ccc(Cl)cc2)c(=O)[nH]c1=O | inactive |  | 
62 | COc1ccc(COC(=O)c2cccc(S(=O)(=O)N3CCCC3)c2)cc1F |  | -0.63% | inactive [at 0.369 µM]
63 | CN(CCCN1CCOCC1)C(=O)c1cc(COc2c(F)cccc2F)on1 | inactive |  | 
64 | CCn1c(SCC(=O)NC2CCCC2)nnc1-c1c[nH]c2ccccc12 | inactive | 30% | 
65 | CCn1c(=O)c2sccc2n2c(CCCC(=O)N3CCN(c4ccccn4)CC3)nnc12 | 23.1 µM (active) | -5.66% | 
66 | O=C(COC(=O)c1cccs1)Nc1ccccc1C(F)(F)F | inactive | -6.32% | 
